Assay [1] in a line: NCATS anti-infectives library activity on HEK293 viability as a counter-qHTS vs the C. elegans viability qHTS (AID 1745854).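 Also: HEK293 cells exposed to compounds for 24 hr before the viability read.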 The essentials: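 Compound titrations (final up to 41.7 uM) were incubated with HEK293 cells for 24 hr at 37C under 5% CO2. Viable cells were quantified with CellTiter-Glo after 10 min at ambient temperature.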
Assay [2] addresses Glutathione peroxidase 1 (Homo sapiens) (UniProt P07203). Description: Primary qHTS Assay for Inhibitors of Recombinant Selenoprotein Glutathione Peroxidase 1 (GPX1) (AID 1845191). Also: nearly all actives have a fitted effect of over 65% in size. The essentials:
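GPX1 10 nM, GR 100 nM, GSH 1 mM, NADPH 0.5 mM, CHP 0.5 mM (final). 30-min cpd preincubation, RT. Ex340/Em450 read t=0, t=15 min.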
(qHTS replaces the single test concentration by a dilution series.)

Assay [3] can be described thus: NCATS anti-infectives library activity on the primary C. elegans qHTS viability assay (AID 1745855; calls by dose curve). The essentials: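 Titration-based screen in worms: eggs hatched overnight in M9, L1 larvae fed TOP10 capsules in S medium with compound, incubated 21 °C for 7 days; fluorescent objects gated by size and intensity at days 0, 3 and 7.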
In assay [4] the target is Phospholipid hydroperoxide glutathione peroxidase GPX4 (Homo sapiens) (UniProt P36969). Description: Primary qHTS Assay for Inhibitors of Recombinant Selenoprotein Glutathione Peroxidase 4 (GPX4) (AID 1845192). Also: nearly all actives have a fitted effect of over 65% in size. Summed up: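 qHTS, GR-coupled: GPX4 200 nM + cpd 30 min RT → GSH 1 mM, NADPH 0.5 mM, GR 100 nM → CHP 0.5 mM start; fluor 340/450 at t0 and t15 min; no-enzyme wells as control.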
Phospholipid hydroperoxide glutathione peroxidase GPX4 (Homo sapiens), sequence (P36969 whole entry, looked up): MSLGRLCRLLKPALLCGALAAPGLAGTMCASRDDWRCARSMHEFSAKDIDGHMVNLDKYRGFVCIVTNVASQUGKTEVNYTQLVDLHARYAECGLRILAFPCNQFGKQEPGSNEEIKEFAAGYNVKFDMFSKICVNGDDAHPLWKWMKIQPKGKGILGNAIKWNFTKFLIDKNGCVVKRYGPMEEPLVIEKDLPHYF

Results filed as inconclusive are left out. Unmarked numbers belong to inactive results. Calls of active or inactive are those of the source. Unless noted, calls follow the shape of the dose curve; as a rule, active = well fitted curve in the direction sought with a large enough effect; inconclusive = small, poorly fitted or top-dose-only effect, or another doubt; inactive = no such curve, though single readings can be large; an effect the other way counts as inactive or inconclusive.

Glutathione peroxidase 1 (Homo sapiens), sequence (P07203 whole entry, looked up): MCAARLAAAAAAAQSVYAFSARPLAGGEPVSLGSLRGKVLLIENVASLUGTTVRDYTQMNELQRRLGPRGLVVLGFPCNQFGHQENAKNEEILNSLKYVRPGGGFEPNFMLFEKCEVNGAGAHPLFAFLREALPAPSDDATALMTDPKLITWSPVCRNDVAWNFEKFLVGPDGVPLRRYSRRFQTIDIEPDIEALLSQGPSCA

As to `COC(=O)N[C@H](C(=O)N1CCC[C@H]1C(=O)Nc1ccc([C@@H]2CC[C@@H](c3ccc(NC(=O)[C@@H]4CCCN4C(=O)[C@@H](NC(=O)OC)C(C)C)cc3)N2c2ccc(C(C)(C)C)cc2)cc1)C(C)C`, the Potency result in assay [1] and in assay [2] was “inactive” in each case.

As to `[N-]=[N+]=NCc1cccc(/C(O)=C\C(=O)C(=O)O)c1`, the Potency result in assay [1] and in assay [3] was “inactive” in each case.

Turning to `O=C(O)CCCN1CCC(O[C@@H](c2ccc(Cl)cc2)c2ccccn2)CC1`, the Potency entry in assay [1], in assay [2] and in assay [4] was “inactive” throughout.

In the case of `Cn1c(=O)cc(N2CCC[C@@H](N)C2)n(Cc2ccccc2C#N)c1=O`, the Potency result in assay [1], in assay [3], in assay [2] and in assay [4] was “inactive” each time.

With `C[C@H]1[C@H](OC(=O)CCC(=O)O)O[C@@H]2O[C@@]3(C)CC[C@H]4[C@H](C)CC[C@@H]1[C@@]24OO3`, the Potency result in assay [1], in assay [2] and in assay [4] was “inactive” throughout.

Source of the values: PubChem BioAssay (NCATS).
